Measurements: PubChem BioAssay (EPA / NIEHS)
Activity calls are given as the source filed them. The calls were made as follows: active = hit-call score of the fitted dose curve at least 0.9, where 1 is the maximum; inactive = score below 0.9.

Legend:
[1] = ATG_NFI_CIS: Attagene CIS-FACTORIAL HepG2 Assay for human Nuclear Factor I (NFI) (AID 2282989); conditions: HepG2 cis-regulatory reporter, NFI response element transcription; actives raise or lower the signal
Summary of the method: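 Reporter transcription driven by endogenous transcription factors in HepG2 cells; 24 h treatment. Quantitation by labelled RT-PCR fragments on capillary electrophoresis, gain- or loss-of-signal relative to DMSO.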

[2] = target: Myc proto-oncogene protein (Homo sapiens) (UniProt P01106); assay: ATG_Myc_CIS: Attagene CIS-FACTORIAL HepG2 Assay for human Myelocytomatosis (Myc) Proto-Oncogene Transcription Factor (AID 2282990); conditions: HepG2, Attagene cis-reporter transcription factor activity; actives raise or lower the signal
Sequence of Myc proto-oncogene protein (Homo sapiens) (P01106 whole entry, looked up): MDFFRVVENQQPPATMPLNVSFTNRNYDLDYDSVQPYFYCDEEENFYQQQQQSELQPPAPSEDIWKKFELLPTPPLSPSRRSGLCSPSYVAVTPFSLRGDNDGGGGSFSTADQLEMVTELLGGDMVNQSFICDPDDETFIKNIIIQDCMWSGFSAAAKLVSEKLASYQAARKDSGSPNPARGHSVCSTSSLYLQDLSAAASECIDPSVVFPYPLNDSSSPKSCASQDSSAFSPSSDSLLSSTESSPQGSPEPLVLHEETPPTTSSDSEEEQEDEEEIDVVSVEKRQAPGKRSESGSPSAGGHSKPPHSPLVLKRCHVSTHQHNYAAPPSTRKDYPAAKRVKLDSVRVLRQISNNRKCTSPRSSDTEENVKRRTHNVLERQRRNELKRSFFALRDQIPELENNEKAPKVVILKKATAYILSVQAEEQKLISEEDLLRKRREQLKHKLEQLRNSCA
Summary of the method: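 Transiently transfected HepG2 cells bearing cis-promoter reporter units for endogenous transcription factors; 24 h exposure. Reporter mRNA measured by RT-PCR, 6-FAM primer extension, HpaI cut and capillary electrophoresis; bidirectional fit relative to DMSO.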

[3] = ATG_NF_kB_CIS: Attagene CIS-FACTORIAL HepG2 Assay for human Nuclear Factor Kappa B (NF-kB) (AID 2282991); conditions: HepG2 Attagene cis-factorial NF-kB reporter mRNA; actives raise or lower the signal
Summary of the method: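 Multiplexed cis-reporter assay in transiently transfected HepG2. 24 h treatment; RNA isolated, RT-PCR, labelled fragments resolved by CE. DMSO baseline.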

[4] = ATG_Oct_MLP_CIS: Attagene CIS-FACTORIAL HepG2 Assay for human Octamer-Binding Transcription Factor (Oct) (AID 2282993); conditions: HepG2 Attagene cis-factorial Oct reporter, mRNA; actives raise or lower the signal
Summary of the method: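 Transfected HepG2 cells, 24 h treatment. Reporter mRNA quantified by RT-PCR–capillary electrophoresis; bidirectional fitting against DMSO.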

[5] = target: Cellular tumor antigen p53 (Homo sapiens) (UniProt P04637); assay: ATG_p53_CIS: Attagene CIS-FACTORIAL HepG2 Assay for human p53 Transcription Factor (AID 2282994); conditions: HepG2 p53 cis-element reporter, Attagene mRNA; actives raise or lower the signal
Sequence of Cellular tumor antigen p53 (Homo sapiens) (P04637 whole entry, looked up): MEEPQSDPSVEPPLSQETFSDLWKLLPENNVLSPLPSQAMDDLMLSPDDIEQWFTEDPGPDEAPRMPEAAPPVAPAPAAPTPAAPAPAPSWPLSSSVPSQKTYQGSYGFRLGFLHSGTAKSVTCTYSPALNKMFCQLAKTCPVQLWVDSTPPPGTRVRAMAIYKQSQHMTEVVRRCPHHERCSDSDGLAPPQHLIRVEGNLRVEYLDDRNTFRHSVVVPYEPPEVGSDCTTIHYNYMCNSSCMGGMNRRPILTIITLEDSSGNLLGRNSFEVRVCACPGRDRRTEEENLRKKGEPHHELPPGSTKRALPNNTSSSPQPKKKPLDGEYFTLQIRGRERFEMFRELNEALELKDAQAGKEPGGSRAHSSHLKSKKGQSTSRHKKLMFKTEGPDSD
Summary of the method: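 Transiently transfected HepG2 (multiple cis reporter transcription units); exposure 24 h; reporter RNA via RT-PCR, 6-FAM extension, 2 h HpaI digest at 37 C, CE detection; DMSO baseline.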

[6] = ATG_NRF2_ARE_CIS: Attagene CIS-FACTORIAL HepG2 Assay for human Nuclear Factor Erythroid 2 Related Factor 2 (NFR2) response to Antioxidant Response Elements (ARE) (AID 2282992); conditions: HepG2 Attagene ARE/NRF2 reporter, transcription factor activity; actives raise or lower the signal;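 as to AC50: reporter mRNA level measured by RT-PCR and capillary electrophoresis fluorescence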
Summary of the method: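 Fluorescence intensity of reporter-specific cDNA fragments, separated by capillary electrophoresis, reflects mRNA induction in transfected HepG2 cells at 24 h. Activity is fitted bidirectionally, DMSO serving as baseline.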

[7] = BSK_3C_TissueFactor: BioMAP Diversity Plus: 3C Assay for Tissue Factor Biomarker Activity (AID 2282997); conditions: BioMAP 3C HUVEC, tissue factor biomarker readout; actives raise or lower the signal
Summary of the method: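 Tissue factor on primary human umbilical vein endothelium was read by ELISA 24 h after dosing, gain or loss relative to DMSO. Cytotoxicity ran alongside via SRB (0.1%, TCA-fixed, 560 nm).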

[8] = BSK_3C_uPAR: BioMAP Diversity Plus: 3C Assay for Urokinase-type plasminogen activator receptor (uPAR) Biomarker Activity (AID 2282998); conditions: BioMAP 3C HUVEC, uPAR biomarker ELISA; actives raise or lower the signal
Summary of the method: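 Readout: ELISA for surface uPAR. System: human umbilical vein endothelial primary cells, 24 h after chemical exposure. Analysis: bidirectional fit, DMSO baseline.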

[9] = BSK_3C_VCAM1: BioMAP Diversity Plus: 3C Assay for Vascular cell adhesion molecule 1 (VCAM1) Biomarker Activity (AID 2282999); conditions: BioMAP 3C HUVEC, VCAM1 ELISA, cytokine-stimulated; actives raise or lower the signal
Summary of the method: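 HUVEC primary cells, 24 h compound exposure; VCAM-1 by ELISA; gain/loss of signal fitted bidirectionally vs DMSO baseline.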

[10] = BSK_4H_Eotaxin3: BioMAP Diversity Plus: 4H Assay for Eotaxin 3 Biomarker Activity (AID 2283000); conditions: primary human endothelial cells (HUVEC); actives raise or lower the signal;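 also: CCL26 protein level quantified by ELISA in parallel with SRB cytotoxicity check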
Summary of the method: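 Human umbilical vein endothelial cells (BSK_4H system) dosed with test chemical; Eotaxin-3 (CCL26) measured by ELISA 24 h after dosing. Bidirectional curve fitting relative to DMSO negative control as baseline.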

Measured: AC50

O=C1c2ccccc2C(=O)N1SC1CCCCC1
inactive: [1] | [2] | [3] | [4]
active: [5] 167 µM

C=CC(=O)OCC(O)COc1ccccc1 (stereo unspecified)
active: [3] 55.7 µM
inactive: [1] | [2] | [4] | [5]

O=C1NC(=O)c2ccccc21
inactive: [1] | [2] | [3] | [4]

Sc1nc(S)nc(S)n1
inactive: [1] | [2] | [3] | [6] | [5]

CCCCNC(=O)NS(=O)(=O)c1ccc(N)cc1
inactive: [1] | [2] | [3] | [6] | [5]

O=c1[nH]nnc2ccccc12
inactive: [1] | [2] | [3] | [4] | [5]

CSc1nc(NC2CC2)nc(NC(C)(C)C)n1
inactive: [1] | [2] | [3] | [4] | [5]

CCCCCCCCCCCCCCCC(=O)O
inactive: [1] | [2] | [3] | [4] | [5]

CC1=CCC2C(C1)C2(C)C (stereo unspecified)
inactive: [1] | [2] | [4] | [5]
active: [3] 49.1 µM

C=CC(=O)NCOCC(C)C
inactive: [1] | [2] | [3] | [4] | [5]

CC(=O)O[C@]1(C(C)=O)CC[C@H]2[C@@H]3C[C@H](C)C4=CC(=O)CC[C@]4(C)[C@H]3CC[C@@]21C
active: [3] 20 µM | [5] 34.9 µM
not listed: [6]
inactive: all other assays above

CC(C)C(C)(C)C(C)(C)C(C)(C)S
inactive: [1] | [2] | [3] | [6] | [5]

CSc1nnc(C(C)(C)C)c(=O)[nH]1
inactive: [1] | [2] | [3] | [4] | [5]

CC1(C)C(=O)N(Br)C(=O)N1Cl
inactive: [1] | [2] | [3] | [4] | [5]

Cc1cccc(Nc2ccccc2C(=O)O)c1C
active: [6] 100 µM
inactive: [1] | [2] | [4]

O=[N+]([O-])c1ccc(Nc2ccc(Nc3ccccc3)c(S(=O)(=O)O)c2)c([N+](=O)[O-])c1
inactive: [1] | [2] | [3]
active: [6] 171 µM | [5] 178 µM

CC(=O)Nc1ccccc1O
not listed: [4]
inactive: all other assays above

Cc1ccc2n[nH]nc2c1
not listed: [6]
inactive: all other assays above

CN(C)C(=N)N=C(N)N
inactive: [1] | [2] | [3] | [6] | [5]

CC(C)=CCC[C@](C)(O)[C@@H]1CC=C(C)CC1
inactive: [1] | [2] | [3] | [4] | [5]

CC(=O)OCc1ccc2c(c1)OCO2
inactive: [1] | [2] | [6] | [4] | [5]

CCCCO
inactive: [1] | [2] | [6] | [4] | [5]

C=C(C)[C@@H]1CC[C@@H](C)C[C@@H]1O
inactive: [1] | [2] | [6] | [4] | [5]

Nc1cccc(S(=O)(=O)c2cccc(N)c2)c1
inactive: [1] | [2] | [6] | [4] | [5]

OCCCCCO
inactive: [1] | [2] | [6] | [4] | [5]

Clc1sc(Cl)c(Cl)c1Cl
inactive: [1] | [2] | [6] | [4]

CCCCOCCOCCOCCOCCO
inactive: [1] | [2] | [6] | [4]

CNCCO
inactive: [1] | [2] | [6] | [4] | [5]

Cc1cccc(C)c1[N+](=O)[O-]
inactive: [1] | [2] | [6] | [4]

O=C(Cl)c1cccc(C(=O)Cl)c1
inactive: [1] | [2] | [6] | [4] | [5]

COc1ccc(OC)c(OC)c1
inactive: [1] | [2] | [6] | [4] | [5]

CC(=O)[O][Al][O]C(C)=O
inactive: [1] | [2] | [6] | [4]

CC1(C)[C@H](C(=O)OCc2cccc(Oc3ccccc3)c2)[C@@H]1C=C(Cl)Cl
inactive: [1] | [2] | [6] | [4] | [5]

CC(C)=CCCC(C)=CCCC(C)=CCO
inactive: [1] | [2] | [4] | [5]
active: [6] 18.8 µM

O=C1CCc2ccccc2O1
inactive: [1] | [2] | [6] | [4] | [5]
